Drawing on PMC7862700, “An all-to-all approach to the identification of sequence-specific readers for epigenetic DNA modifications on cytosine”, this text covers binding signal for five sequences.

Holding throughout (test): DAPPL (digital affinity profiling via proximity ligation, sequencing); 10 mM Tris-HCl pH 7.5, 50 mM NaCl, 1 mM DTT, 4% glycerol, room temperature, 30 min; GST-TFs on glutathione beads, 16-mer random dsDNA library, 0.1% formaldehyde crosslink after washing; high values mean tight binding
Common to all, as to settings: protein: recombinant; tags: N-terminal GST; dsDNA, one strand shown

The target in one experiment is T1, ERG (Homo sapiens, UniProt P11308 1-479).
T1 sequence: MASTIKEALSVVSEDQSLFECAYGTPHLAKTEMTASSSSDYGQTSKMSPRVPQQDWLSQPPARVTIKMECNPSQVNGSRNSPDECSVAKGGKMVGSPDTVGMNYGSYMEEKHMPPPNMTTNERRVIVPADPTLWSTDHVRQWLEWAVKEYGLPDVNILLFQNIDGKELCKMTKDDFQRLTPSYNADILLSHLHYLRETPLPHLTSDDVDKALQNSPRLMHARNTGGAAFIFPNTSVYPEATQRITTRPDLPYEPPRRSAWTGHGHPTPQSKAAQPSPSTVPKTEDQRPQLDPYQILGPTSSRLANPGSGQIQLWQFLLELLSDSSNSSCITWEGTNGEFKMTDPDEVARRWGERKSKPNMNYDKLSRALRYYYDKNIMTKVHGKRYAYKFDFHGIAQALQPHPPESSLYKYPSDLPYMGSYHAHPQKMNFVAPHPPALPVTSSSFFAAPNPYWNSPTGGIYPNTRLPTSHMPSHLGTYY
The essentials:
(§1)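 Binding signal is each hexamer's read frequency for a factor divided by its frequency in the tag-only sample. The factors were GST-fused human transcription factors from yeast, captured on glutathione beads, DNA-barcoded and pooled with that sample. Pools were incubated with 200 nmole of a random double-stranded 16-mer DNA library in Tris/NaCl/DTT/glycerol buffer at room temperature for 30 min, then washed, crosslinked with 0.1% formaldehyde, proximity-ligated with BsaI/T4 ligase (1 h, 37 °C), PCR-amplified and sequenced on an Illumina NextSeq500.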

The next experiment has as its target T2, ELK4 (Homo sapiens, UniProt P28324-2 1-405).
T2 sequence: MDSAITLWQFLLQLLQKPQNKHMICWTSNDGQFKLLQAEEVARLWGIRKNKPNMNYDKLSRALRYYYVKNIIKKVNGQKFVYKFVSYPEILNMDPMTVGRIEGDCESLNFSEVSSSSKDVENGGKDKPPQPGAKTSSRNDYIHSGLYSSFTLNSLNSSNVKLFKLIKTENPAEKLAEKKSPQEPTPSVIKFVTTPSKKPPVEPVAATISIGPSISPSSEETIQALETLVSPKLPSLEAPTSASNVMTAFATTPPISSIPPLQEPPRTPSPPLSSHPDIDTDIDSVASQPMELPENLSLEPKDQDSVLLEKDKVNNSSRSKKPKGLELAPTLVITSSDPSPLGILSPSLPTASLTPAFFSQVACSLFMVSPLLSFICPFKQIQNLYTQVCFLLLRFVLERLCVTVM
The essentials: as §1

For a further experiment, the target named is T3, ETV3L (Homo sapiens, UniProt Q6ZN32 1-361).
T3 sequence: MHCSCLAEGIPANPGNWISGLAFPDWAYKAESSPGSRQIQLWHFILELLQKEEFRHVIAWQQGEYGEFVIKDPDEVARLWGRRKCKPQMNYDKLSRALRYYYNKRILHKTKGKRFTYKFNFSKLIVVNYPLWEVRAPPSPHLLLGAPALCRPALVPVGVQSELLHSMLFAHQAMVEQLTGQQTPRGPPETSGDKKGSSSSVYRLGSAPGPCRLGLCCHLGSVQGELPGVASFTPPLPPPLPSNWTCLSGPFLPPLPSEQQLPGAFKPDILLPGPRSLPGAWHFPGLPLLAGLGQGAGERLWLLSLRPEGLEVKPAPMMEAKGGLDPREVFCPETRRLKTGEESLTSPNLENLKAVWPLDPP
The essentials:
as §1

The target in the next experiment is T4, ETV7 (Homo sapiens, UniProt Q9Y603 1-341).
T4 sequence: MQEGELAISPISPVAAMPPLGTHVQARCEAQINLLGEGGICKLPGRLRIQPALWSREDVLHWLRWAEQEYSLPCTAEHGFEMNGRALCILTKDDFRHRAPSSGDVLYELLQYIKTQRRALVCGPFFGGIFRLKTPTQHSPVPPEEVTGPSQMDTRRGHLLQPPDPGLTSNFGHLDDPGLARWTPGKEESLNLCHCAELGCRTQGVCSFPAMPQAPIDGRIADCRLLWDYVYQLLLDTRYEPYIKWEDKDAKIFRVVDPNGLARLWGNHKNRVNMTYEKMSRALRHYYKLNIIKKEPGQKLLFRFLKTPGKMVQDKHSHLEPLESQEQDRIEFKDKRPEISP
The essentials:
as §1

A further experiment addresses T5, ELK3 (Homo sapiens, UniProt P41970 1-407).
T5 sequence: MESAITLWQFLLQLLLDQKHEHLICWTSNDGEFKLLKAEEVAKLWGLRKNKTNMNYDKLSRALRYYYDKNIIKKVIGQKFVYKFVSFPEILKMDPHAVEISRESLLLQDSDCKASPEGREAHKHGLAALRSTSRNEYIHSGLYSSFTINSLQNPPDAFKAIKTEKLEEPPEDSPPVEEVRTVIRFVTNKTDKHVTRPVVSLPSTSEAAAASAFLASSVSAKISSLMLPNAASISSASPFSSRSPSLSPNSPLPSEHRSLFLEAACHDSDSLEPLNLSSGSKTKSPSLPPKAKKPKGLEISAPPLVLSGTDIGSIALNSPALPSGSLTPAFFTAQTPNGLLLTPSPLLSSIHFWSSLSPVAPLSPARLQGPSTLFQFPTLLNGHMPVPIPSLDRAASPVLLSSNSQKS
The method, boiled down:
as §1

The next experiment has as its target T6, ETV2 (Homo sapiens, UniProt O00321 1-342).
T6 sequence: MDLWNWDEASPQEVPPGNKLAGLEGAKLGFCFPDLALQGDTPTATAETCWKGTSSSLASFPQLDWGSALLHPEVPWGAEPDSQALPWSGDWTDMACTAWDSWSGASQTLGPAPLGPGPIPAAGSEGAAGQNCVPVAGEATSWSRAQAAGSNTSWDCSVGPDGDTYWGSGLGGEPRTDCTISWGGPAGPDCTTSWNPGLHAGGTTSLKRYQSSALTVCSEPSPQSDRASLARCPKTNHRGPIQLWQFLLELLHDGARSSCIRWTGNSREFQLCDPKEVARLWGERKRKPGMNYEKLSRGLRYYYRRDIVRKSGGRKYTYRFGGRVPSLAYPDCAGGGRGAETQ
The essentials: as §1

The target of a further experiment is T7, ELF3 (Homo sapiens, UniProt P78545 1-371).
T7 sequence: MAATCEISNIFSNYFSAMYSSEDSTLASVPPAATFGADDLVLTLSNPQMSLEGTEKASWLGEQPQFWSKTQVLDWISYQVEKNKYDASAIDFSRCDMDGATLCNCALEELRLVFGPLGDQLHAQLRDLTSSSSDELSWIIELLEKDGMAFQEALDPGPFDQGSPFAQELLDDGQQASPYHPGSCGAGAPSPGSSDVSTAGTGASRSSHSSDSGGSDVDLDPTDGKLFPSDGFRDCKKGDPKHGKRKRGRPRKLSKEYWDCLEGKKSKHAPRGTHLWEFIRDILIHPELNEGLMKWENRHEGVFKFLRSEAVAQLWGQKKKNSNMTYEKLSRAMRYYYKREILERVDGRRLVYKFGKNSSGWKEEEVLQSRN
The method, boiled down: as §1

The next experiment deals with T8, ERF (Homo sapiens, UniProt P50548 1-548).
T8 sequence: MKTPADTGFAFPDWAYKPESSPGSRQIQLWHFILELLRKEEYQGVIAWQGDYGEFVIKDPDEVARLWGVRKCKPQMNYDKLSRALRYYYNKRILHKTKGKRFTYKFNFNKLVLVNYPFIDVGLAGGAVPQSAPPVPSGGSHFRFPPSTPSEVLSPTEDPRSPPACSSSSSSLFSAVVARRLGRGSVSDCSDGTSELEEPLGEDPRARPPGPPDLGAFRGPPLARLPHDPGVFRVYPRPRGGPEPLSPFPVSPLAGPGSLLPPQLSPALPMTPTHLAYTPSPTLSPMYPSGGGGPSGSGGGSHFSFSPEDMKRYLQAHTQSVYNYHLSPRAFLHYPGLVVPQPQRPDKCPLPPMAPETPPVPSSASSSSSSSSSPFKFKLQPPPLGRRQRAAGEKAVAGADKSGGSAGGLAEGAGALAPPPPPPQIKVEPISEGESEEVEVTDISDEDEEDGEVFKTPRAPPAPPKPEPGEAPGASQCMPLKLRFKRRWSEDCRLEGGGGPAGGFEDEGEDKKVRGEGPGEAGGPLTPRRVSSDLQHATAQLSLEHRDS
The method, boiled down:
as §1

For another experiment, the target named is T9, ETS2 (Homo sapiens, UniProt P15036 1-469).
T9 sequence: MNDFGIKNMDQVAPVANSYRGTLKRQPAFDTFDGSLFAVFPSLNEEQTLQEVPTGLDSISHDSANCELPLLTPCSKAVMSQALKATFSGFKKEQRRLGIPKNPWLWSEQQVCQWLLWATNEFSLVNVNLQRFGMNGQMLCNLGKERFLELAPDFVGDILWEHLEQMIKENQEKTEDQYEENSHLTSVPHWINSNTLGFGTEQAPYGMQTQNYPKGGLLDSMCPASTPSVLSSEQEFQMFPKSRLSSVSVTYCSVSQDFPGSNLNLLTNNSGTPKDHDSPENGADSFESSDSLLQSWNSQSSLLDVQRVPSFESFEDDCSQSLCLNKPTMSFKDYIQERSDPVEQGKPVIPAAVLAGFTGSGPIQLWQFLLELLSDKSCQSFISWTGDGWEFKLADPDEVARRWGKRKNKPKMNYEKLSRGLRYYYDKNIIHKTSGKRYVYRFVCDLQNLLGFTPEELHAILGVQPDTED
The essentials:
as §1

The next experiment has as its target ELF1 (Homo sapiens, UniProt P32519 1-619). The method, boiled down: as §1
The next experiment has as its target T10, EHF (Homo sapiens, UniProt Q9NZC4 1-300).
T10 sequence: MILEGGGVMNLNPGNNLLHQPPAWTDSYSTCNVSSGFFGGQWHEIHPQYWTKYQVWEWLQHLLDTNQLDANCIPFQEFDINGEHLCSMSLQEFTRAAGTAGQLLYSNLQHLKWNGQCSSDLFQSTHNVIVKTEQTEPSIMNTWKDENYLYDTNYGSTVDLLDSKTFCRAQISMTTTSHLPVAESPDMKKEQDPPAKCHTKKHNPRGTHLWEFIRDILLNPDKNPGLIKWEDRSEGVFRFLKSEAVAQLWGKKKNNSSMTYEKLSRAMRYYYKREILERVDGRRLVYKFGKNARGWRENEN
The method, boiled down:
as §1

The next experiment addresses ETV1 (Homo sapiens, UniProt P50549 1-477). The method, boiled down: as §1
The target of another experiment is T11, SPDEF (Homo sapiens, UniProt O95238 1-335).
T11 sequence: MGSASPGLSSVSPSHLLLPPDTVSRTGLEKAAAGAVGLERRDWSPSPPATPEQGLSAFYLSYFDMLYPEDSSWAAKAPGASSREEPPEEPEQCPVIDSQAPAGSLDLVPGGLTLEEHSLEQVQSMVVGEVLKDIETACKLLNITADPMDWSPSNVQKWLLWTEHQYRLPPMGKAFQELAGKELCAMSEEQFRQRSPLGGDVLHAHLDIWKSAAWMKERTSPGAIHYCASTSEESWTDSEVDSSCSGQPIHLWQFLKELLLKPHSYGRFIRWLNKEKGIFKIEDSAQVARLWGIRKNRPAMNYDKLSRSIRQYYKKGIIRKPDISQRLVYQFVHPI
The essentials: as §1

In the next experiment the target is CRX (Homo sapiens, UniProt O43186 1-299). The essentials:
as §1

The target in a further experiment is T12, ETV3 (Homo sapiens, UniProt P41162-2 1-143).
T12 sequence: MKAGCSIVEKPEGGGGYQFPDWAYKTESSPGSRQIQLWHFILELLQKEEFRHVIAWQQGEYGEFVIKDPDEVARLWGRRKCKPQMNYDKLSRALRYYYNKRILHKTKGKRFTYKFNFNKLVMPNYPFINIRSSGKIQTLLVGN
The essentials: as §1

ELF1, sequence (P32519 whole entry): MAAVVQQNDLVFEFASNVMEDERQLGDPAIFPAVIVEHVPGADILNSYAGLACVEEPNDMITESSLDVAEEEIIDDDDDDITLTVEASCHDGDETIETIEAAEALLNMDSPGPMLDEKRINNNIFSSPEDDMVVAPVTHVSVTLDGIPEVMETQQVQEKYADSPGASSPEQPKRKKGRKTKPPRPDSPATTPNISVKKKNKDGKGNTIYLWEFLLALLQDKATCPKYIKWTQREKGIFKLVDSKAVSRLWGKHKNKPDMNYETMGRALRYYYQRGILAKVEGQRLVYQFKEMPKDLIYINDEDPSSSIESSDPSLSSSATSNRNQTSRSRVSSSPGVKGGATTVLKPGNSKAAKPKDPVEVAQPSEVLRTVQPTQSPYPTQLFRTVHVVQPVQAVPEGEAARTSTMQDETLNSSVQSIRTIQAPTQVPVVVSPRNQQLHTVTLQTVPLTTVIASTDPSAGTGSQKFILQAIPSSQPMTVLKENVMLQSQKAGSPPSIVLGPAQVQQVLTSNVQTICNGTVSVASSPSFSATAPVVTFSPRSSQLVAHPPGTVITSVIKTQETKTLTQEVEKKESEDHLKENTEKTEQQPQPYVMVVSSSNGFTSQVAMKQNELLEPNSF
ETV1, sequence (P50549 whole entry): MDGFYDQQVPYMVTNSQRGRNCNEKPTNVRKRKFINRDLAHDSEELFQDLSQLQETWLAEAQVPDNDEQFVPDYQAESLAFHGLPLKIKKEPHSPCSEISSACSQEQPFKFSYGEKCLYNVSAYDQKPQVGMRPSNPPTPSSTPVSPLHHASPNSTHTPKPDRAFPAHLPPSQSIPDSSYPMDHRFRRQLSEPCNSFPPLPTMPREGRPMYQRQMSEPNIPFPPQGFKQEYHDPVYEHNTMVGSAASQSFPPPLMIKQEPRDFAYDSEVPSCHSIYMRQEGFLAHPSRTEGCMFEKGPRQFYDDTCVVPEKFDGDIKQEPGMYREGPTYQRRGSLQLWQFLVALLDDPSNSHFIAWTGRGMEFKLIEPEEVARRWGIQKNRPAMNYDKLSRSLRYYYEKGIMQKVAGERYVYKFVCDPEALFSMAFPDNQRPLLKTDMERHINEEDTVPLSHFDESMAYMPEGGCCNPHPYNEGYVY
CRX, sequence (O43186 whole entry): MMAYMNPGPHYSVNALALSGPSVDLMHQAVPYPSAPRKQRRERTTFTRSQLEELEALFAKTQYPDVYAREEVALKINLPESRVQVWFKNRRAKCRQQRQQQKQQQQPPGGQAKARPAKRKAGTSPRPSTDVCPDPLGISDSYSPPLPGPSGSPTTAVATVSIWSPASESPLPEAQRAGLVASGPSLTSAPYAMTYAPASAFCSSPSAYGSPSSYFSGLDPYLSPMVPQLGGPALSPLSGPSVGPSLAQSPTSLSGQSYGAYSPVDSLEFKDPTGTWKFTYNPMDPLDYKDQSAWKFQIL

Turning to GTCATT, the binding signal with ERG was 1.03 fold enrichment (6-mer frequency, TF over GST control); in the experiment with ELK4 it was 1.03 fold enrichment (6-mer frequency, TF over GST control); in the experiment with ETV3L, 1.01 fold enrichment (6-mer frequency, TF over GST control); in the experiment with ETV7, 1.01 fold enrichment (6-mer frequency, TF over GST control).

Turning to CAGTAT, the binding signal with ELK3 was 1.03 fold enrichment (6-mer frequency, TF over GST control); with ELK4, 1.06 fold enrichment (6-mer frequency, TF over GST control); with ETV2 it was 1.08 fold enrichment (6-mer frequency, TF over GST control); with ELF3, 1.1 fold enrichment (6-mer frequency, TF over GST control); in the experiment with ERF, 1.1 fold enrichment (6-mer frequency, TF over GST control); with ETV3L, 1.02 fold enrichment (6-mer frequency, TF over GST control). In addition, the binding signal with ETS2 was 1.02 fold enrichment (6-mer frequency, TF over GST control).

GATACC: the binding signal with ELF1 is 1.04 fold enrichment (6-mer frequency, TF over GST control); in the experiment with EHF, 1 fold enrichment (6-mer frequency, TF over GST control); with ELK4, 1.01 fold enrichment (6-mer frequency, TF over GST control); in the experiment with ETV2, 1 fold enrichment (6-mer frequency, TF over GST control); in the experiment with ELF3, 1 fold enrichment (6-mer frequency, TF over GST control); in the experiment with ETV1, 1 fold enrichment (6-mer frequency, TF over GST control). The binding signal in the experiment with SPDEF is 1.04 fold enrichment (6-mer frequency, TF over GST control).

For the sequence GTTGTG, the binding signal was 1.07 fold enrichment (6-mer frequency, TF over GST control) with ELK4 and 1.02 fold enrichment (6-mer frequency, TF over GST control) in the experiment with ETV3L.

Take TCAGTA: the binding signal is 1.01 fold enrichment (6-mer frequency, TF over GST control) with ELF1; 1.01 fold enrichment (6-mer frequency, TF over GST control) with ELK4; 1.03 fold enrichment (6-mer frequency, TF over GST control) with ETV2; 1.08 fold enrichment (6-mer frequency, TF over GST control) with ELF3; 1.07 fold enrichment (6-mer frequency, TF over GST control) in the experiment with CRX; 1.03 fold enrichment (6-mer frequency, TF over GST control) in the experiment with ETV3.
